Source: PubChem (several laboratories)
Mtb FBA inh: inhibitors of M. tuberculosis fructose-bisphosphate aldolase. 2.3% of 360,000 active. inhibition, % at 1 µM. purified M. tuberculosis FBA, fluorescence read-out. AID 588726; in the data active = inhibition above about 27%
Target sequence (P9WQA3 whole entry, looked up): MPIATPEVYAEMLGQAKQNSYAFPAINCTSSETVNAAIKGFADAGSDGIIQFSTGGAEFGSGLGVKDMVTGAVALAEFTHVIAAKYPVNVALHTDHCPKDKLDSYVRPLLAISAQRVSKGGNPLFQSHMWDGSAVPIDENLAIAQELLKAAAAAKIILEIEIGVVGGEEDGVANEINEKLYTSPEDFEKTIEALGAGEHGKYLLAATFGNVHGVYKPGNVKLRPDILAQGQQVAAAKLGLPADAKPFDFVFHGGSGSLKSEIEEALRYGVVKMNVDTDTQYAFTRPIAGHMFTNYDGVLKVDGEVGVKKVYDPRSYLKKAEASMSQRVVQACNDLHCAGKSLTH
Mtb betalactam: beta-lactam sensitization of Mtb H37Rv; M. tuberculosis H37Rv growth with meropenem, percent inhibition; inhibition, % at 25 µM; 0.27% of 330,000 active; AID 434955; call rule not given here;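 note: growth measured after seven days incubation then overnight dye step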
GDH-TPI counter: GDH-TPI coupled enzyme inhibition counter-screen; GDH-TPI coupled enzyme counterscreen, NADH absorbance; inhibition, % at 4.8 µM; 1.2% of 360,000 active
CCHF vOTU inh: CCHFV vOTU protease inhibition; Pep-AMC fluorescence; 0.55% of 370,000 active; inhibition, % at 11.5 µM
MazF activator: activators of E. coli MazEF toxin-antitoxin RNase; AID 504720; FAM/BHQ RNA-DNA oligo cleavage fluorescence, 5 h; activation, % at 20 µM; 0.32% of 350,000 active; P0AE70; in the data active = activation above about 50%
Target sequence (P0AE70 whole entry, looked up): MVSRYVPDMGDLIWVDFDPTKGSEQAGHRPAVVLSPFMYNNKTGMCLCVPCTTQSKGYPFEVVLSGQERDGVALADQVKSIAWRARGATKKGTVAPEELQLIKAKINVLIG
Of the large screens only hits and unclear results are named; the others gave an inactive call. The list is not random: actives were taken first. Their share in the collection is about 4%. Cut-off read from the data, not from the text of the source, unless noted: active = inhibition above about 30%; inactive = the rest.

Cn1ccc2c(/C=C/c3ccc(F)cc3)cc3c(c21)C1CCC3O1 (stereo not given)	Mtb FBA inh 140 (no result: Mtb betalactam, GDH-TPI counter, MazF activator)
C=CCN(C(=O)c1csnn1)C(C(=O)NC1CCCC1)c1ccccc1F (stereo not given)	none
COC(=O)c1ccc(-c2cc(C(=O)O)c3cc4c(cc3n2)OCCO4)cc1	Mtb FBA inh active
O=C(NCCC1=CCCCC1)c1coc(=O)c(Br)c1	GDH-TPI counter 39.0
C=CCn1c(COc2ccc(C)cc2)nnc1SCc1ccc([N+](=O)[O-])cc1	none (no result: Mtb FBA inh, Mtb betalactam, GDH-TPI counter, MazF activator)
CCOC(=O)C1CCN(S(=O)(=O)c2cccc(-c3cn4cc(C)ccc4n3)c2)CC1	none
O=C(NCCCN1CCOCC1)c1cc2c(s1)-c1ccccc1OC2	Mtb FBA inh active, GDH-TPI counter 35
COC(=O)c1ccc(/C=N/NC(=O)C(=O)NCC2CCCO2)cc1 (stereo not given)	none
COc1cc(C=NN2CCN(C(c3ccccc3)c3ccccc3)CC2)cc(OC)c1OC(C)=O	none (no result: Mtb FBA inh, Mtb betalactam, GDH-TPI counter, MazF activator)
CN(/N=C/c1cc(Cl)cc(Cl)c1O)c1c(Cl)cccc1[N+](=O)[O-]	GDH-TPI counter 37.4
CN(C)Cc1ccccc1-c1cccc2nccn12	Mtb FBA inh 142 (no result: Mtb betalactam, MazF activator)
Cc1ccccc1N1C(=O)c2cccc3cccc(c23)C1=O	GDH-TPI counter 35.0
COc1cccc(C=NNc2nnc(NN=Cc3cccc(OC)c3OC)c3ccccc23)c1OC	none (no result: Mtb betalactam)
O=[N+]([O-])CC(=Nc1ccc(Cl)cc1)N/N=C\c1oc(O)c2ccccc12	CCHF vOTU inh 33.1
CCOC(=O)[C@]12CCCCC/C=C\1N(Cc1ccc(OC)cc1)C(=O)[C@H]2CC(=O)NCC1CCCCC1	none (no result: Mtb FBA inh, Mtb betalactam, GDH-TPI counter, MazF activator)
Cc1ccc(/C=N/N=C2/NC(=O)CS2)o1	none
COCCCN1C(=O)[C@H](CC(=O)N2CCN(C(=O)C3CC3)CC2)[C@]2(C(=O)OC)CCCCC=C12	none (no result: Mtb FBA inh, Mtb betalactam, GDH-TPI counter, MazF activator)
C[C@@H]1COc2cc(Br)ccc2S(=O)(=O)N1Cc1cn(CCC2OCCO2)nn1	none (no result: Mtb FBA inh, Mtb betalactam, GDH-TPI counter, MazF activator)
COc1ccc(S(=O)(=O)N2c3ccccc3OCC2C)cc1 (stereo not given)	none
CCNC(=O)C(=O)NCCC1CCCCN1S(=O)(=O)c1cccs1 (stereo not given)	Mtb FBA inh 130
O=C(N/N=C\c1ccc(O)c([N+](=O)[O-])c1)C1COc2ccccc2O1 (stereo not given)	GDH-TPI counter 70
N#Cc1nnn(-c2ccc(Cl)cc2)c1N	none (no result: CCHF vOTU inh)
CCCN1CCS(=O)(=O)N(Cc2cn(Cc3ccc(F)cc3)nn2)C(C(=O)OC)C1 (stereo not given)	none (no result: Mtb FBA inh, Mtb betalactam, GDH-TPI counter, MazF activator)
C[C@H](O)[C@@H]1C(=O)N2CCc3c([nH]c4cccc(-c5ccccc5)c34)[C@@H]2C[C@@H]1N(C)C(=O)c1ccco1	none (no result: Mtb FBA inh, Mtb betalactam, GDH-TPI counter, MazF activator)
CN(C(=O)c1cnccn1)c1nnc(-c2cnccn2)s1	GDH-TPI counter 31
N#Cc1cc(F)cc(OCCCN2CCC(C(O)(c3ccccc3)c3ccccc3)CC2)c1	none (no result: Mtb FBA inh, Mtb betalactam, GDH-TPI counter, MazF activator)
Cc1cccc(CCNc2nc3ccc(C)cc3n3cnnc23)c1	none
Fc1ccc(CSc2nc3ccccc3[nH]2)c2ccccc12	MazF activator 53.5
Cc1sc2nc(SCC(=O)c3ccc(O)c(O)c3)n(C)c(=O)c2c1C	none (no result: Mtb FBA inh, Mtb betalactam, GDH-TPI counter, MazF activator)
Cc1cc(NC(=O)COc2cc(F)cc(F)c2)n(-c2ccccc2)n1	none (no result: Mtb FBA inh, Mtb betalactam, GDH-TPI counter, MazF activator)
Cc1ccc(NC(=O)/C(C#N)=C/c2ccc(C)s2)c(C)c1	MazF activator 190
O=S1(=O)c2ccc(N3CCCC3)cc2Oc2ccccc2CN1Cc1cn(Cc2ccc(C(F)(F)F)cc2)nn1	none (no result: Mtb FBA inh, Mtb betalactam, GDH-TPI counter, MazF activator)
COc1ccccc1/C=N/NC(=O)c1cc2c(OC)c(OC)ccc2[nH]1	GDH-TPI counter 34.3
O=C(c1ccncc1)N1CCC(Oc2cccnc2)CC1	none (no result: Mtb FBA inh, Mtb betalactam, GDH-TPI counter, MazF activator)
COc1ccc(S[C@]2(C(=O)N3CCOCC3)CC(=O)N(C(=O)/C=C/c3ccccc3)[C@@H]2c2ccc(OC)cc2)cc1	none (no result: Mtb FBA inh, Mtb betalactam, GDH-TPI counter, MazF activator)
CS(=O)(=O)Nc1nc2n(n1)C(c1ccccc1)C=C(c1ccc(Br)cc1)N2 (stereo not given)	Mtb FBA inh 33.8 (no result: CCHF vOTU inh)
COc1cc(/C=N/NC(=S)NCc2ccco2)cc(OC)c1OC	GDH-TPI counter 37
CCCc1cc(=O)oc2cc(OCC(=O)NCC(O)c3ccccc3)ccc12 (stereo not given)	none
C/C(=N\n1c(C)nc2ccccc2c1=O)c1ccc(N)cc1	GDH-TPI counter 35
Oc1ccc(C=NNC(=S)Nc2cccnc2)nc1	GDH-TPI counter 50.0 (no result: Mtb betalactam)
Cc1ccc(NC(=O)OCCCN2C(=O)CCC23CCC(C)CC3)cc1C (stereo not given)	none (no result: Mtb FBA inh, Mtb betalactam, GDH-TPI counter, MazF activator)
CCOC(=O)CC[C@H]1CC[C@]2(CCCN(C(=O)c3ccccc3)C2)O1	none (no result: Mtb FBA inh, Mtb betalactam, GDH-TPI counter, MazF activator)
COc1ccc(-c2cn3cccnc3n2)cc1Br	Mtb FBA inh active
COc1ccc(-n2c(Cc3cccs3)nnc2SCC(=O)Nc2cccc3ccccc23)cc1	none (no result: Mtb FBA inh, Mtb betalactam, GDH-TPI counter, MazF activator)
O=C(O)c1cc2c(s1)-c1ccccc1OC2	Mtb FBA inh active
COC(=O)c1ccccc1NC(=O)NCc1ccncc1	MazF activator 114
Cc1ccccc1Cc1c(C)nc2c(C(=O)NCc3ccco3)cnn2c1C	Mtb FBA inh 48.4 (no result: CCHF vOTU inh)
COc1ccc(-c2ccnc3c(C#N)cnn23)cc1	Mtb FBA inh 171.1
Cc1cc(C)cc(N(CC(=O)NC2CCC(C)CC2)S(=O)(=O)c2cccs2)c1 (stereo not given)	none (no result: Mtb FBA inh, Mtb betalactam, GDH-TPI counter, MazF activator)
O=C(O)CCC(=O)Nc1ccc(-c2nc3ccc(C(=O)c4ccccc4)cc3[nH]2)cc1	GDH-TPI counter 38
Cn1cccc1/C=N/NC(=O)c1ccco1	GDH-TPI counter 34
CCN1C(=O)NC(=O)/C(=C\c2cn(CC(=O)N3CCCCC3C)c3ccccc23)C1=O (stereo not given)	Mtb betalactam inconclusive, MazF activator active (no result: CCHF vOTU inh)
CC(=O)n1c(C=Nc2ccc(Cl)cc2)c(O)c2ccccc21	MazF activator active
Cc1cc(-c2nnc3n2N=C(c2ccc(F)cc2)CS3)n[nH]1	none
C=CCOc1cccc(C2C(C(=O)c3ccc(C)o3)=C(O)C(=O)N2c2nccs2)c1 (stereo not given)	MazF activator active
CCN(CC)c1ccc(S(=O)(=O)N2CCOCC2)cc1NC(=O)CSc1nncn1C	CCHF vOTU inh 35
CCOC(=O)CC[C@@H]1CC[C@]2(CCCN(Cc3ccc(Cl)cc3)C2)O1	none (no result: Mtb FBA inh, Mtb betalactam, GDH-TPI counter, MazF activator)
Cc1cc(NS(=O)(=O)c2ccc(NC(=O)CSc3nnc(-c4cccnc4)n3-c3ccccc3)cc2)nc(C)n1	none (no result: Mtb FBA inh, Mtb betalactam, GDH-TPI counter, MazF activator)
CCN(CC)C(=O)CC[C@H]1CC[C@]2(CCCN(Cc3nccn3C)C2)O1	none (no result: Mtb FBA inh, Mtb betalactam, GDH-TPI counter, MazF activator)
COc1ccc(Nc2nc3ccc(C)cc3cc2C#N)c(OC)c1	MazF activator 138.9
O=C(O)c1cccc(Cn2c(Cl)c(/C=N/NC(=O)c3ccccc3O)sc2=O)c1	GDH-TPI counter 53.6
